Hits are enriched below; roughly 13% of the tested compounds scored in any of these assays.
GBA mod: alters purified human glucocerebrosidase activity | P04062 | purified enzyme, resorufin glucoside fluorescence (screen aimed at inhibitors), 20 min | Potency, µM | hit rate 1.1% among 48,000 | AID 360; in the data active = potency below about 15 µM; inconclusive = mostly about 16 µM to 33 µM;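 note: potency is the fitted concentration of half-maximal effect; the screen sought inhibitors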
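Wild-type enzyme at 0.2 nM final in 50mM citric acid/KH2PO4, 10mM sodium taurocholate, 0.01% tween-20, pH 5.9, with resorufin beta-D-glucopyranoside at 30 uM final. Compounds titrated, 20 min at RT, red fluorescence read; AC50 from titration.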
HSD17B inhib: HSD17B dehydrogenase inhibition. Q99714. recombinant HSD17B10, NADH fluorescence kinetic. Potency, µM (doses to about 57.1 µM), without a hit: top-dose activity change, negative = inhibition, hits mostly inhibitors. hit rate 7.6% among 75,000;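 note: the protocol describes HADH2 (HSD17B10) and not the HSD17B4 of the title; potency is the fitted concentration of half-maximal effect; % is set by controls: 0 for no effect and ±100 for the full control effect; nearly all actives have a fitted effect of over 70% in size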
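Activity followed as NADH fluorescence increase (ex 360, em 450 nm) every 30 seconds for 4 min, using final 90 uM beta-hydroxybutyryl CoA and 1 mM NAD+. Recombinant His-tagged enzyme, 20 nM, pH 9.0 Tris buffer, 15 min compound preincubation.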
AID923: qHTS Assay for Allosteric/Competitive Inhibitors of Caspase-1: Spectroscopic Profiling in AFC Spectral Region; hit rate 1.1% among 75,000; AID 923, 2007; compound fluorescence, AFC spectral region (405/520 nm); Potency, µM (highest dose often 57.5 µM), inactives show at the top dose fluorescence increase, usual class: activators; note: potency is the fitted concentration of half-maximal effect; 0% is about no effect
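Compound autofluorescence profiled at 405 nm ex/520 nm em during kinetic caspase 1 run (50 nM enzyme, 5 uM Ac-WEHD-AFC, HEPES pH 7.5, 10 mM DTT). Titration up to 57 uM; baseline from regression intercept, normalized to AFC standard curve.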
A350 fluor: compounds fluorescent in Alexa 350 spectral region. Compound autofluorescence, 340/450 nm, Alexa 350 dye-equivalents; hits give high values. max dye-equivalent concentration, M. hit rate 11% among 59,000. AID 590; in the data active = max dye-equivalent concentration above about 10 nM; inconclusive = mostly about 1.1 nM to 9.6 nM
HADH2 inhib: inhibitors of human HADH2 dehydrogenase. recombinant HADH2, NADH fluorescence, beta-hydroxybutyryl-CoA. Potency, µM (doses to about 57.1 µM), for the others: top-dose activity change, negative = inhibition, hits mostly inhibitors. Q99714. hit rate 3.4% among 73,000. AID 886; note: potency is the fitted concentration of half-maximal effect; % is set by controls: 0 for no effect and ±100 for the full control effect; nearly all actives have a fitted effect of over 60% in size
Target sequence (Q99714 whole entry, looked up, one chain of several): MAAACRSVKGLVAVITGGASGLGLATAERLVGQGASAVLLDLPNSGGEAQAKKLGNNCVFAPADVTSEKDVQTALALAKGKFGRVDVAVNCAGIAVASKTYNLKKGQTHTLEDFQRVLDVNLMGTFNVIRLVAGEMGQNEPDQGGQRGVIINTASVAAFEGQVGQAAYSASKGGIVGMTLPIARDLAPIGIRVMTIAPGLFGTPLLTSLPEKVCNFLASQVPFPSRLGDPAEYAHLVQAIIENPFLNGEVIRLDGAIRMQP
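Activity measured as NADH fluorescence gain (360/450 nm), taken as the change between first and last reads of a 4-min kinetic run. Conditions: pH 9.0 Tris buffer, 20 nM E. coli-expressed His-tagged enzyme, 1 mM NAD+, 90 uM beta-hydroxybutyryl-CoA; 15-min compound preincubation.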
4-MU autofl: compound fluoresces in the 4-MU spectral region; compound autofluorescence, 340/450 nm, 4-MU equivalents; hits give high values; max dye-equivalent concentration, M; hit rate 11% among 59,000; AID 589; in the data active = max dye-equivalent concentration above about 10 nM; inconclusive = mostly about 1.1 nM to 9.6 nM
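Compounds in 100 mM Tris, pH 8.0, sat 15 min at room temperature before fluorescence was read at 340 nm excitation/450 nm emission; a per-plate six-point 4-MU standard curve converted signals to dye-equivalent concentration at each compound concentration.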
Starred values were filed as active, the others as inactive; i = inactive; ? = inconclusive; . = not tested or not shown; [ ] = another dose, or the depositor's remark. Unless noted, calls come from the whole dose curve; as a rule, active = well fitted curve in the direction sought with a large enough effect; inconclusive = small, poorly fitted or top-dose-only effect, or another doubt; inactive = no such curve, though single readings can be large; an effect the other way counts as inactive or inconclusive.

SMILES | GBA mod | HSD17B inhib | AID923 | A350 fluor | HADH2 inhib | 4-MU autofl
CCc1nc(NCC(C)C)c(C#N)c2c1COC(C)(C)C2 | . | . | . | 1.3e-08M* | . | 1.1e-08M*
COc1ccccc1C(=O)N1CCN(c2ccccn2)CC1 | . | ? | 0% | . | -6% | .
O=C(N1CCN(c2ccccn2)CC1)N1c2ccccc2Sc2ccccc21 | i | ? | 1% | i | 8% | i
CCOC(=O)c1[nH]c2ccc(OC)cc2c1NC(=O)CN1CCN(c2ccccn2)CC1 | . | . | . | 4.2e-08M* | . | 3.5e-08M*
CCOc1ccc(-c2cc(C(=O)N3CCN(c4ccccn4)CC3)c3ccccc3n2)cc1 | . | -141% | -1% | ? | ? | 1.3e-08M*
Cc1c(NC2=C(Cl)C(=O)N(c3ccccc3)C2=O)c(=O)n(-c2ccccc2)n1C | . | -9% | 3% | . | -13% | .
COc1cc(CCC(=O)N2CCN(S(=O)(=O)c3ccc(C)c(C)c3)CC2)cc(OC)c1OC | >77 | -2% | 1% | i | 7% | i
OC(COc1ccc(OCc2ccccc2)cc1)CN1CCCCC1 (stereo not drawn) | i | ? | 2% | 4.5e-07M* | 17% | 4e-07M*
COc1ccc(C2CC(=O)c3c(O)cc(O)cc3O2)cc1O (stereo not drawn) | . | -7% | -2% | . | . | .
CCOC(=O)C1(C)NC(c2cc(OC)c(OC)c(OC)c2)C2C(=O)N(CC)C(=O)C21 (stereo not drawn) | >77 | 11% | 0% | i | -15% | i
C=CS(=O)(=O)c1ccc(Oc2ccc(S(=O)(=O)C=C)cc2)cc1 | >77 | -7% | 0% | i | 2µM* | i
COc1nc(-c2ccccc2)ccc1-c1noc(-c2cccs2)n1 | i | 4µM* | 4% | 2.3e-08M* | -30% | 2.9e-08M*
Cc1ccc(-c2cc(C(F)F)nc(N3CCC(C)CC3)n2)cc1 | >77 | 32µM* | 1% | 4.2e-08M* | -12% | 4.3e-08M*
C/C(=N\O)c1ccc2[nH]ccc2c1 | . | . | . | i | . | i
CC(=O)c1cc2c(cc1NS(=O)(=O)c1ccc3c(c1)OCCO3)OCO2 | >77 | 5% | 3% | i | -8% | i
CC(=O)O[C@@H]1CC[C@]2(C)C(=C[C@@H]([C@@H]3C=C4C[C@@H](OC(C)=O)CC[C@]4(C)C4=C3[C@H]3C[C@@H]5O[C@@]6(CC[C@H](C)CO6)[C@@H](C)[C@@H]5[C@@]3(C)CC4)C3=C2CC[C@@]2(C)[C@H]4[C@@H](C)[C@]5(CC[C@H](C)CO5)O[C@@H]4C[C@H]32)C1 | . | -4%[11.4 µM] | 0%[11.5 µM] | i | 7%[11.4 µM] | i
COc1cccc(-c2nn(-c3ccccc3)cc2CO)c1 | >77 | ? | -3% | i | 11% | i
CC(=O)Nc1nc(CC(C)C)cc2c1c(=O)oc1ccccc12 | >77 | -13% | 1% | 1.1e-08M* | 5% | 1.2e-08M*
COc1ccc(-c2cc([C@H](O)[C@@H]3CCCCN3)c3ccccc3n2)cc1 | . | 4µM* | -2%[11.5 µM] | 6.3e-08M* | ? | 5.7e-08M*

Screens as filed in PubChem.
